S-ASM inh: inhibitors of human secretory acid sphingomyelinase | placental ASM, HMU-PC fluorogenic substrate, 60 min | Potency, µM (doses to about 57.5 µM), usual class: inhibitors | P17405 | hit rate 0.006% among 340,000
Target sequence (P17405 47-631 limits assumed): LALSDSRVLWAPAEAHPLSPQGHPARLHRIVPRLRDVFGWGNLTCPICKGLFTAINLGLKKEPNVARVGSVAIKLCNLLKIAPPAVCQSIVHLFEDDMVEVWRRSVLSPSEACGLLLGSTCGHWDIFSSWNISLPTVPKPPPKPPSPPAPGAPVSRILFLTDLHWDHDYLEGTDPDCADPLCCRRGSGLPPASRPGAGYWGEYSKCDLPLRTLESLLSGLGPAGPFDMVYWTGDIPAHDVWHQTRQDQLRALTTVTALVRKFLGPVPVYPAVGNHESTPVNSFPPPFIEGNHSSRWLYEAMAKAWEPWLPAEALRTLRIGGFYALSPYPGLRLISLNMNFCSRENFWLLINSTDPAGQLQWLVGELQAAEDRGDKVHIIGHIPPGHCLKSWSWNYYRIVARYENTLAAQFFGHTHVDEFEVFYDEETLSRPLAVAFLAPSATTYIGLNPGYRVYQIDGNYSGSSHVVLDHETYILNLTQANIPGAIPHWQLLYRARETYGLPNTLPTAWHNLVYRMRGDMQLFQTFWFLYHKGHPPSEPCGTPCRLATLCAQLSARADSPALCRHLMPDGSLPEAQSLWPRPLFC
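Fluorescence read-out (Ex 386 nm, Em 447 nm) after stopping the reaction at pH 10. Enzyme: ASM from human placenta; substrate HMU-PC0, 9 uM final; 60 min, 37 °C. Compound preincubation 10 min, ambient temperature.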
KB-3-1 cytotox: KB-3-1 parental cell cytotoxicity; AID 1347075; hit rate 1.4% among 400,000; Potency, µM (top dose mostly 46.1 µM), actives largely listed as cytotoxic; KB-3-1 viability, CellTiter-Glo ATP luminescence, 72 h; note: nearly all actives have a fitted effect of over 60% in size
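Here the drug-naive KB-3-1 line serves as comparator for MDR sub-line selectivity; cells received compound titrations, 72 h at 37 °C, then CellTiter-Glo readout.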
KB-V1 MDR tox: kills drug-selected multidrug resistant KB-V1 cells; hit rate 3.4% among 400,000; AID 1347076; KB-V1 MDR cells viability, CellTiter-Glo, 72 h; Potency, µM (titrated, usually from 46.1 µM), usual class: cytotoxic; note: nearly all actives have a fitted effect of over 60% in size
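Luminescent ATP read-out (CellTiter-Glo, 10 min) measures survival of drug-selected KB-V1 MDR cells after 72 h, 37 degrees C compound exposure. Medium: phenol-red-free DMEM, 10% FBS. Values from fitted concentration-response curves.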
MCF10A rerep: inducers of DNA re-replication in MCF 10A breast cells. hit rate 2.9% among 350,000. Potency, µM (doses to about 46.1 µM), usual class: activators. MCF 10A DNA re-replication, Hoechst nuclear intensity, 48 h; note: nearly all actives have a fitted effect of over 50% in size
SW480 rerep: inducers of DNA re-replication in SW480 colon cancer cells | hit rate 1.8% among 340,000 | SW480 DNA re-replication, Hoechst DNA content imaging, 48 h | AID 624297 | Potency, µM (highest dose often 46.1 µM), hits mostly activators; note: nearly all actives have a fitted effect of over 55% in size
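First, 250 cells per well were seeded. Next, compound or vehicle (23 nL) was pinned in, plates sat 48 hr at 37 C. Finally Hoechst was added for 40 min before fluorescence scanning.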
Giardia killer: Giardia lamblia killing; Giardia lamblia trophozoite viability; hit rate 0.15% among 340,000; activity change, % at 7.66 µM, hits read low; AID 540267; in the data active = activity change below about -80%; inconclusive = between about -30% and that limit;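 note: parasites exposed to compound for two days anaerobically before the ATP read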
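Viability, read as ATP luminescence: trophozoites at 100 cells/well, compound added, 48 hrs anaerobic at 37 deg C, then 15-30 min room-temperature development before reading.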
Each line names hits and unclear results; the compound was inactive in the other large screens. Hits are enriched below; roughly 6.9% of the tested compounds scored in any of these assays. Unless noted, calls come from the whole dose curve; as a rule, active = well fitted curve in the direction sought with a large enough effect; inconclusive = small, poorly fitted or top-dose-only effect, or another doubt; inactive = no such curve, though single readings can be large; an effect the other way counts as inactive or inconclusive.

O=C(NCCO)c1ccc2nc(-c3ccco3)c(-c3ccco3)nc2c1	none
Cn1nc(C(=O)NNC(=O)COc2ccccc2)c2ccccc2c1=O	none
COc1cc(NC(=O)Nc2nnc(N3CCCCCC3)s2)cc(OC)c1	none (no result: S-ASM inh, MCF10A rerep, SW480 rerep, Giardia killer)
CC(C)c1ccc(/C=N/NC(=O)c2cccc(Cl)c2)cc1	KB-3-1 cytotox 13µM, KB-V1 MDR tox 8.2µM, MCF10A rerep 5.8µM, SW480 rerep inconclusive
CCCCOC(=O)c1ccc(Nc2nc3ccc(C(=O)c4ccccc4)cc3n3cnnc23)cc1	none (no result: S-ASM inh, MCF10A rerep, SW480 rerep, Giardia killer)
COc1ccc(C2C3=C(CCCC3=O)Nc3ccc4ncccc4c32)cc1OC (centres undefined)	none
CCOC(=O)CC(NS(=O)(=O)c1ccc2[nH]c3c(c2c1)CCCC3)c1ccccc1Cl (centres undefined)	none (no result: S-ASM inh, KB-3-1 cytotox, KB-V1 MDR tox, MCF10A rerep, SW480 rerep)
CN1Cc2c(N3CCOCC3)nc3sc(C(=O)c4ccccc4)c(N)c3c2CC1(C)C	MCF10A rerep 21µM, SW480 rerep inconclusive
Cc1[nH]c2ccccc2c1C(O)CN1CCN(c2cccc(C(F)(F)F)c2)CC1 (centres undefined)	KB-3-1 cytotox 15µM, KB-V1 MDR tox inconclusive, MCF10A rerep inconclusive
O=C(COc1ccccc1)Nc1nnc(SCc2cc(=O)c3ccccc3[nH]2)s1	none (no result: S-ASM inh, MCF10A rerep, SW480 rerep, Giardia killer)
Cc1c(C(=O)C(=O)N2CCN(C)CC2)c2ccccc2n1C	none
O=c1c2cc(N3CCOCC3)ccc2[nH]c(=S)n1Cc1ccccc1Cl	MCF10A rerep 23µM, SW480 rerep inconclusive
COc1ccc(/C=N/n2c(SC)nnc2-c2ccccc2)c(OC)c1OC	KB-3-1 cytotox inconclusive, KB-V1 MDR tox 5.2µM, MCF10A rerep 15µM, SW480 rerep 5.8µM
CCCCn1c(-c2ccc(Br)cc2F)nc2c1c(=O)[nH]c(=O)n2CC(C)C	MCF10A rerep 18µM
C/C(CC(=O)Nc1ccc(C)c(Cl)c1)=N\NC(=O)c1ccco1	KB-V1 MDR tox inconclusive, MCF10A rerep 18.4µM
CCCCNc1c2c(nc3c(-c4ccccc4)c(C)nn13)CCC2	KB-V1 MDR tox 23.1µM
Cc1ccsc1/C=N/Nc1nc(Cl)c(Cl)cc1Cl	MCF10A rerep inconclusive
c1ccc(OCCN2CCN(C(c3ccccc3)c3ccccc3)CC2)cc1	MCF10A rerep inconclusive, SW480 rerep 0.651µM
CC(C)c1ccc(N2C(=O)CSC23C(=O)N(Cc2cccc(F)c2)c2ccccc23)cc1 (centres undefined)	KB-3-1 cytotox 21µM, KB-V1 MDR tox 13µM (no result: S-ASM inh, MCF10A rerep, SW480 rerep, Giardia killer)
Cc1noc(C)c1S(=O)(=O)Nc1ccc(C(=O)Nc2ccc(Br)cc2)cc1	none (no result: S-ASM inh, MCF10A rerep, SW480 rerep, Giardia killer)
CCOC(=O)c1sc2nc(N3CCOCC3)c3c(c2c1N)CC(C)(C)N(C)C3	MCF10A rerep inconclusive, SW480 rerep inconclusive
C/C(CC(=O)Nc1ccc(OCc2ccccc2)cc1)=N\NC(=O)C(=O)Nc1ccc(C)c(Cl)c1	KB-3-1 cytotox inconclusive, MCF10A rerep 10.3µM
O=C(N/N=C/c1ccc([N+](=O)[O-])cc1)c1ccc(COc2ccccc2-c2ccccc2)cc1	KB-3-1 cytotox inconclusive, KB-V1 MDR tox 16µM
CC(=O)N1c2c(cc(Br)cc2S(=O)(=O)NCc2cccnc2)CC1C (centres undefined)	none
COC(=O)C1C(O)=C(C=Nc2ccccc2)C(=O)CC1(C)C (centres undefined)	none
O=C(Nc1ccc(OC(F)F)cc1)c1nc(S(=O)(=O)Cc2ccccc2F)ncc1Cl	KB-3-1 cytotox inconclusive (no result: S-ASM inh, MCF10A rerep, SW480 rerep, Giardia killer)
CC(C)CN(CC(C)C)c1ccc(/C=N/n2cnnc2)cc1[N+](=O)[O-]	S-ASM inh inconclusive, KB-3-1 cytotox inconclusive, KB-V1 MDR tox 20.6µM, MCF10A rerep inconclusive
CC(C)CNC(=O)c1cccc(NC(=O)Cc2ccc(Br)cc2)c1	KB-3-1 cytotox inconclusive, KB-V1 MDR tox 3.3µM, SW480 rerep 1.5µM
COc1ccc(CCNC(=O)C2CC(c3ccc(C(F)(F)F)cc3)=NO2)cc1 (centres undefined)	none
O=C(OCC(=O)N1CCN(C(=O)c2ccco2)CC1)c1cc(-c2cccc(Br)c2)nc2ccccc12	KB-V1 MDR tox 16.4µM, MCF10A rerep inconclusive
N#Cc1cc(O)c(-n2nnc3ccccc32)cc1C#N	none
O=S(=O)(Nc1ccc2oc(-c3ccccc3)nc2c1)c1ccccc1	MCF10A rerep 21µM, SW480 rerep inconclusive
Cc1ccc(-c2csc(-c3nc(-c4ccc(Br)s4)cs3)n2)cc1	none (no result: S-ASM inh, MCF10A rerep, SW480 rerep, Giardia killer)
OC[C@H]1O[C@@H](n2cnc3c(NCc4ccco4)ncnc32)[C@H](O)[C@@H]1O	KB-3-1 cytotox 16.4µM, MCF10A rerep inconclusive, SW480 rerep inconclusive
CN(CC1CCCN(CCc2ccc(Cl)cc2)C1)C(=O)c1ccoc1 (centres undefined)	KB-V1 MDR tox inconclusive
O=c1cc(-c2ccccc2)nc2cc(-c3ccc(F)cc3)[nH]n12	KB-3-1 cytotox inconclusive, KB-V1 MDR tox inconclusive, MCF10A rerep inconclusive, SW480 rerep inconclusive
Cc1c(CC(=O)O)c(=O)oc2cc3occ(-c4ccccc4)c3cc12	MCF10A rerep inconclusive
CCc1ccc(C=O)cc1	none (no result: S-ASM inh, MCF10A rerep, SW480 rerep, Giardia killer)
Fc1cccc(F)c1-n1c(CN2CCOCC2)csc1=S	none
CCn1cc(C(=O)OCC(=O)c2cc(C)n(-c3ccccc3)c2C)c(=O)c2ccc(C)nc21	none
O=C(NC1CC1)c1c(O)c2ccccc2[nH]c1=O	KB-3-1 cytotox inconclusive, MCF10A rerep inconclusive
OCCN1CCN(CC(O)COc2ccc(C34CC5CC(CC(C5)C3)C4)cc2)CC1 (centres undefined)	KB-3-1 cytotox inconclusive, MCF10A rerep 11.6µM, SW480 rerep inconclusive
CC(NCc1cc(Br)ccc1OCC(=O)NCc1ccccc1)c1ccccc1 (centres undefined)	MCF10A rerep inconclusive, SW480 rerep inconclusive
CCCCn1c(=O)[nH]c(=O)c2c1nc(-c1ccc(OCCC)c(OCC)c1)n2CCOC	MCF10A rerep 23µM
CCCCCOC(=O)Cn1c(=O)c2c(nc(N3CCOCC3)n2C)n(C)c1=O	KB-V1 MDR tox 16µM
CCN(C(=O)c1c(C)cc(=O)oc1C)c1ccc2c(c1)OCO2	none
COCCn1c(C(C)C)nc2sc3ccccc3c(=O)c2c1=O	KB-V1 MDR tox 16.4µM, MCF10A rerep inconclusive
CCc1ccc(-n2cnc3cc(C(=O)NCc4ccc(C)cc4)ccc32)cc1	none (no result: S-ASM inh, MCF10A rerep, SW480 rerep, Giardia killer)
OC(CN1CCCCC1)c1ccccc1 (centres undefined)	none (no result: S-ASM inh, MCF10A rerep, SW480 rerep, Giardia killer)
CN(C)CCNC(=O)c1cccc2nc3cccc(F)c3nc12	KB-3-1 cytotox 4.1µM, KB-V1 MDR tox inconclusive, MCF10A rerep inconclusive
O=c1c(Cl)c(Cl)cnn1Cc1ccccc1Cl	KB-3-1 cytotox inconclusive, MCF10A rerep 5.8µM, SW480 rerep inconclusive
